Experimental data as given in PubChem BioAssay AID651599 (National Center for Advancing Translational Sciences (NCATS), 2012).
Results filed as inconclusive are left out. Active and inactive are the calls of the source. The call rests on the fitted dose curve; in most records, active means well fitted inhibition curve with a large enough effect; inconclusive means small, poorly fitted or top-dose-only effect; inactive means no such curve, though single readings can be large or run the other way.

biological target: Tumor susceptibility gene 101 protein (Homo sapiens) (UniProt Q99816); test: qHTS Assay for Iinhibitors of HIV-1 Budding by Blocking the Interaction of PTAP/TSG101: Hit Validation in TR assay; settings: Tsg101 binding domain + Texas Red-labeled PTAP peptide, fluorescence polarization, 20 min; series mostly up to 57.5 µM; activity change, negative = inhibition: at the top concentration
How it was run: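 Fluorescence polarization: Tsg101 binding domain (10 uM final) with Texas Red-labelled PTAP peptide (50 nM final) in HEPES pH 7.5, 0.15 M NaCl, Tween 20, EDTA, TCEP; 20 min binding at room temperature after compound addition.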
On the % scale 0 is the no-effect control and ±100 the full control effect; potency means the concentration at half of the fitted maximal effect.

Tumor susceptibility gene 101 protein (Homo sapiens), sequence (Q99816 whole entry, looked up, the tested form may be a part): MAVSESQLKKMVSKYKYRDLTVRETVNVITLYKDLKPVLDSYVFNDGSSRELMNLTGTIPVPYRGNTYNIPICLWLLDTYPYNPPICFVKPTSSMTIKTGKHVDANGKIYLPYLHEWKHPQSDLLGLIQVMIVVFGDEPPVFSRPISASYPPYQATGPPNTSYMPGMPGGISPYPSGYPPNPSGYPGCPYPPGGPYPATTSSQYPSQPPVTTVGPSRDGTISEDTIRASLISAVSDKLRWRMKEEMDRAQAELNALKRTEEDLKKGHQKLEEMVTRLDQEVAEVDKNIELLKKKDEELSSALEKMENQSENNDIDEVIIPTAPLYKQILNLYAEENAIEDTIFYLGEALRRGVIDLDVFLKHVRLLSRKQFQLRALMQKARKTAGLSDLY

Activity change, negative = inhibition, inactive:
O=C1NC(c2ccco2)Nc2sc3c(c21)CCN(Cc1ccccc1)C3 (centres undefined) 14.1%
Nc1ccc2nc3c(=O)n(C4CCCCC4)c(=O)[nH]c3nc2c1 -0.548%
O=C(NCc1cccc(F)c1)c1cccc2c1C(=O)c1ccc(N3CCC(Cc4ccccc4)CC3)cc1S2(=O)=O -8.59%
COc1ccc(CNS(=O)(=O)c2cc3c(cc2Cl)N(C(C)=O)CCO3)cc1 -7.94%
Clc1ccc(C2=CC(c3ccco3)n3ncnc3N2)cc1 (centres undefined) 18.6%
CCCCCCN1C=CC=C/C1=C/C=C(C#N)C#N 39.2%
Cn1nc(-c2ccccc2)c2nc3ccccc3nc21 -0.814%
O=C1Nc2ccc(Cl)cc2C12Nc1ccccc1-c1nnc(SCc3ccccc3F)nc1O2 (centres undefined) -20.4%
COc1ccc(N(C(=O)c2snc(C(N)=O)c2N)C(C(=O)NC2CCCC2)c2ccc3ncccc3c2)cc1 (centres undefined) -5.82%
NC(=O)c1ccccc1NCC(=O)c1ccc(F)cc1 -2.66%
O=c1oc2c(CN3CCCCC3)c(O)ccc2cc1-c1nc2ccccc2[nH]1 -9.27%
COCC1CCN(Cc2c(C(=O)N3CCc4ccccc4C3)nc3ccc(Cl)cn23)C1 (centres undefined) 85.7%
CCCCC(=O)NC1=NC(=O)C(C)(C)S1 15.5%
O=C(O)CCNc1ccc(NCCC(=O)O)c2c1C(=O)c1ccccc1C2=O 43.6%
CC(C)c1cc(=O)oc2c3c4c(cc12)CCCN4CCC3 5.05%
COc1cccc(C(=O)c2sc3nc(-c4ccccc4)cc(C(F)(F)F)c3c2N)c1 -9.9%
Cc1cc2nc3c(=O)n(CCc4ccccc4)c(=O)[nH]c3nc2cc1N -0.59%
CCN(CC)c1ccc2cc(-c3nnc(-c4ccncc4)o3)c(=O)oc2c1 14.3%
Cc1ccc(CSc2nnc3c(n2)OC2(Nc4ccccc4-3)C(=O)Nc3ccc(F)cc32)cc1 (centres undefined) 3.74%
CC1=CC(=C(C#N)c2nc3ccccc3s2)C=C(C)N1CC1CCCO1 (centres undefined) 2.93%
Cc1cc(=O)oc2ccc(OC(=O)CN3C(=O)c4cccc([N+](=O)[O-])c4C3=O)cc12 -7.07%
O=C(O)c1ccccc1C1=Nc2ccc(O)cc2Oc2cc(O)ccc21 -18.3%
CCCn1nc(-c2ccccc2)c2nc3ccccc3nc21 11.5%
CCOc1ccc(Cn2c3ccc(OC)cc3c3nc4ccccc4nc32)cc1 22.9%
COc1cccc2c1C(=O)c1c(O)c3c(c(O)c1C2=O)CC(O)(C(C)=O)CC3OC1CC(O)C(O)C(C)O1 (centres undefined) -16.2%
CN1CC=C2C(C#N)=C(N)C(C#N)(C#N)C(Cc3ccccc3)C2C1 (centres undefined) -0.472%
Oc1oc(-c2ccccc2)nc1C=Nc1cccc2ccccc12 -19.4%
O=C1c2cccc3c(O)ccc(c23)C(=O)N1Cc1ccco1 -0.957%
CCOc1ccc(S(=O)(=O)N2CCc3cc(OC)c(OC)cc3C2)cc1 1.06%
CC(=O)c1cccc(-n2nnnc2SCC(=O)Nc2cc(C)on2)c1 2.31%
N=C1CCC(=N)c2c1c(O)c1ccccc1c2O -1.22%
CC1CCN(Cc2c(O)ccc3c2O/C(=C\c2ccco2)C3=O)CC1 17.8%
O=[n+]1c2c(n([O-])c3cc(F)c(N4CCCC4)cc31)CCC2 27.5%
CC[C@@]1(C(=O)OC)N[C@H](CN(C)C(=O)c2ccc(C)cc2)[C@@H]2C(=O)N(Cc3ccccc3)C(=O)[C@@H]21 -6.86%
COc1ccccc1NC(=O)c1sc2nc(Cc3ccccc3)cc(C(F)(F)F)c2c1N 44.1%
CCc1c(C)sc(NC(=O)c2ccccc2[N+](=O)[O-])c1C(N)=O -10.6%
CCOC(=O)c1cc2n(c1/N=C/N(C)C)-c1ccccc1C2=O 43.3%
CCc1ccc(/C=C2/C(=O)N(C)C(=S)N2CC(=O)OC)s1 -11.4%

Potency, active:
CCN(CC)c1ccc(/C=C/C(=O)c2ccc(Br)cc2)cc1 16.3 µM
